Compound activity deposited in PubChem BioAssay by National Center for Advancing Translational Sciences (NCATS).
Most compounds without a hit are left out; they make up all but 4.8% or so of the library.
IL1B secr inh: blocks inflammasome-driven IL-1 beta release | THP-1 LPS/ATP IL-1B secretion, AlphaLISA, 16 h; stronger effect = lower value | activity change, % at 57.5 µM | hit rate 4.7% among 360,000 | AID 743279; in the data active = activity change below about -50%; inconclusive = mostly about -30% to -49%
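THP-1 cells pretreated 1 hr with compounds (up to 57.5 uM final), then stimulated with LPS (250 ng/mL final) plus ATP (1.25 mM final); secreted IL-1B measured by AlphaLISA after 16 hr, decreased signal indicating inhibition.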
ATXN2 expr inh: reduces ATXN2 reporter expression in HEK-293 cells. HEK-293 ATXN2-luciferase reporter, luminescence, 24 h. Potency, µM (titrated, usually from 57 µM), most hits filed as inhibitors. hit rate 0.72% among 360,000; also: nearly all actives have a fitted effect of over 55% in size
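ATXN2-luciferase reporter cells (luciferase flanked by upstream and downstream ATXN2 gene portions) were treated 24 h at 37 °C with compounds at up to 57 uM. SteadyGlo luminescence gave expression; GF-AFC fluorescence gave viability.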
USP2a inh: blocks human ubiquitin-specific protease USP2a; O75604; USP2 core, Ub-CHOP2 coupled fluorogenic reporter, 485/531; Potency, µM (highest dose often 38.3 µM), most hits filed as inhibitors; hit rate 0.01% among 330,000; AID 463254
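Cell-free coupled assay: 10nM USP2 core preincubated 30min RT with compound in Tris-HCl pH 8.0/CaCl2/CHAPS buffer, then 25nM Ub-CHOP2 and 25nM reporter substrate; fluorescence (Ex 485/Em 531) read after 60min RT, normalized to NEM inhibition, concentration-response curves fitted.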
ATXN viability: reduces viability in counter-screen for ATXN expression inhibitors. Potency, µM (titrated, usually from 56.7 µM), hits mostly cytotoxic. hit rate 0.49% among 400,000. S2 cells (HEK-293 line with an ATXN2-luciferase reporter) viability, CellTiter-Fluor protease fluorescence, 24 h; also: nearly all actives have a fitted effect of over 40% in size
USP1 inh: inhibitors of human USP1/UAF1 deubiquitinase; O94782; recombinant USP1/UAF1, Ub-Rhodamine cleavage fluorescence; Potency, µM (doses to about 57.1 µM), most hits filed as inhibitors; hit rate 0.23% among 390,000; also: nearly all actives have a fitted effect of over 60% in size
Target sequence (O94782 whole entry, looked up): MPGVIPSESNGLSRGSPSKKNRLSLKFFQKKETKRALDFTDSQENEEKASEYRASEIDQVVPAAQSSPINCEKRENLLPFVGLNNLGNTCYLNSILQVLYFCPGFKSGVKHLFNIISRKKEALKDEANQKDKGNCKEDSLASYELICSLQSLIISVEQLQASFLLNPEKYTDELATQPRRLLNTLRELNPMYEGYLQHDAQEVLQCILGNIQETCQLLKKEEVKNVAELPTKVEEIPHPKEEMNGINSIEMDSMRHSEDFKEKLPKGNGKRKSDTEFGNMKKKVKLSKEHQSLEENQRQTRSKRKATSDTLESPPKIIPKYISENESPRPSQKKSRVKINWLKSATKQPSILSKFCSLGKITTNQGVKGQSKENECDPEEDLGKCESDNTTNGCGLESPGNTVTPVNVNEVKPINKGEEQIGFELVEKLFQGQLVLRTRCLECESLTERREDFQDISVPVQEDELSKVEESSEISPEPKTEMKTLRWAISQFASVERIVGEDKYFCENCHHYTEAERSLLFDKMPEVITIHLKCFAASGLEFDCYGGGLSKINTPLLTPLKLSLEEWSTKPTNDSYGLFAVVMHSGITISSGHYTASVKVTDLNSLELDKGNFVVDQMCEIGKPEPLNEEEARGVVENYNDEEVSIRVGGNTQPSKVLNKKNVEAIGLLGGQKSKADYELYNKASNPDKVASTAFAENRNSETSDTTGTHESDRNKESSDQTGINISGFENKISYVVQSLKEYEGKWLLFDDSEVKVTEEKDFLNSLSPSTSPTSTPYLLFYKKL
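High-throughput fluorogenic screen: 1nM USP1/UAF1 complex, Ub-Rho substrate 150nM final, 50mM HEPES pH 7.8 with 0.5mM EDTA, 0.1 mg/ml BSA, 1mM TCEP and 0.01% Tween-20.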
Hits are given with their value; - = inactive; ? = inconclusive; . = no result given; [ ] = remark or other dose. Unless noted, calls follow the shape of the dose curve; as a rule, active = well fitted curve in the direction sought with a large enough effect; inconclusive = small, poorly fitted or top-dose-only effect, or another doubt; inactive = no such curve, though single readings can be large; an effect the other way counts as inactive or inconclusive.

SMILES	IL1B secr inh	ATXN2 expr inh	USP2a inh	ATXN viability	USP1 inh
CCOC(=O)COc1ccc(/C=C/[N+](=O)[O-])c(OCC(=O)OCC)c1	-97	8.9µM	-	10µM	-
COC(=O)c1cc2occc2n1CC(=O)Nc1cc(OC)cc(OC)c1	-52	-	-	-	-
CC(C)(C)NCCC(O)c1cc(C(F)(F)F)nc2c(C(F)(F)F)cccc12 (stereo not given)	-87.6	-	.	-	-
O=C(Nc1ccc(N2CCN(C(=O)c3ccc(Cl)cc3)CC2)cc1)c1ccc2c(c1)OCCO2	-61	?	-	?	-
COc1ccc(NC(=O)C2(C)CCN2Cc2ccccc2OC(F)F)cc1OC (stereo not given)	-	-	.	-	.
CC(NCCN(C)C)C1CCC2C3CCc4cc(O)ccc4C3CCC12C (stereo not given)	-102.4	-	.	?	-
CCOc1ccc(C(C(=O)NCC2CCCO2)N(C(=O)c2snc(C(N)=O)c2N)c2ccccc2F)cc1 (stereo not given)	-71.9	-	-	?	-
CC1CN(c2nc3ccccc3nc2NS(=O)(=O)c2ccccc2)CC(C)O1 (stereo not given)	-	-	-	-	-
CCCSc1nc2sc3c(c2c(=O)n1Cc1ccccc1)CC(C)(CC)OC3 (stereo not given)	.	.	.	.	-
CC(C)(c1ccccc1)c1ccc(OCCN2CCOCC2)cc1	-	.	-	-	-
CCN(Cc1ccccc1)S(=O)(=O)c1ccc(C(=O)N(CCCN(C)C)c2nc3cc4c(cc3s2)OCO4)cc1	-73.4	?	-	?	-
Cc1cccc(Nc2nc(N3CCOCC3)nc(N3CCOCC3)n2)c1	-76	-	-	-	-
COc1ccc(N(CC(=O)Nc2ccc(F)c(Cl)c2)S(=O)(=O)c2c(C)noc2C)cc1	-54.2	-	-	-	-
COc1ccc(NC(=O)/C(C#N)=C/c2c(C)nn(-c3ccc(F)cc3)c2Cl)cc1OC	?	-	-	-	-
O=C(Nc1ccccc1)C1=C[C@@H](c2ccccc2)C[C@@H](OCc2ccc(CO)cc2)O1	-	-	-	-	-
COc1ccc2sc3cccc(NCCN(C)C)c3c(=O)c2c1	-	-	.	-	.
Cc1ccc(S(=O)(=O)N2CCC(=O)N([C@H](COCc3ccc(Cl)c(Cl)c3)Cc3ccccc3)CC2)cc1	-	-	.	?	.
Cc1cc2nc(/N=C(\N)NC(=O)C(C)C)nc(C)c2cc1C	-93	-	-	?	-
Cc1cc(C)n(Cc2ccc(NC(=O)c3nn(C)cc3[N+](=O)[O-])cc2)n1	-63	-	-	-	-
O=C(O)c1cc(NC2(c3ccccc3)C(=O)c3ccccc3C2=O)ccc1Cl	.	-	.	-	-
CC(C)(Oc1ccc(Cl)cc1)C(=O)OCCCOC(=O)C(C)(C)Oc1ccc(Cl)cc1	.	-	.	-	.
CC(C)Oc1cc(NC(=O)CS(=O)CC(=O)Nc2cccc(C(F)(F)F)c2)c(Cl)cc1Cl (stereo not given)	-63.5	-	-	-	-
CS(=O)(=O)N(CC(=O)NCCSCc1ccccc1Cl)c1ccc(F)cc1	-	.	-	-	-
COc1ccc(-c2csc(Nc3ccc(S(N)(=O)=O)cc3)n2)cc1OC	-64	?	-	-	-
Nc1nc(CCl)nc(N(c2ccccc2)c2ccccc2)n1	-102	-	-	?	-
SMILES	IL1B secr inh	ATXN2 expr inh	USP2a inh	ATXN viability	USP1 inh
N=c1oc2ccc(Br)cc2cc1C(=O)NCc1ccccc1	-	-	-	-	-
COc1cc(=O)n2c(c1C(=O)NCc1nccs1)CCN(Cc1ccccc1F)CC2	.	.	.	-	.
CCOc1ccccc1NC(=O)c1ccc(NC(=O)c2ccco2)cc1	-58	-	-	-	-
COc1ccc(N2C(=O)[C@@H]3[C@H](C2=O)[C@H]2c4ccccc4C=CN2[C@@H]3C(C)=O)cc1	-	-	-	-	16µM
COc1cc(-c2c(C#N)c(N)nc(SCc3ccncc3)c2C#N)cc(OC)c1OC	?	-	-	-	-
COc1ccc(OC)c2sc(N(CCCN(C)C)C(=O)CCS(=O)(=O)c3ccccc3)nc12	-107.5	?	-	.	-
CCCCn1c(N)c(S(=O)(=O)c2ccc(C)cc2)c2nc3ccccc3nc21	-81	?	-	-	-
O=C(CNC(=O)c1ccc(Br)cc1)c1ccc(Br)cc1	-	-	-	?	-
NC(CCc1ccccc1)c1csc(NC(=O)Nc2cccc(C(F)(F)F)c2)n1 (stereo not given)	-57	?	.	.	.
c1ccc(-c2csc(NC3=NCCCCC3)n2)cc1	-	-	-	-	-
COc1ccccc1C(=O)COC(=O)C1CCN(S(=O)(=O)c2ccccc2)CC1	-	.	.	-	-
COc1ccc(C(=O)C[n+]2cc(-c3ccc(OC)cc3)n3c2CCCC3)cc1	-	-	-	?	-
Cc1cc(C)cc(N(C(=O)c2snc(C(N)=O)c2N)C(C(=O)NCC2CCCO2)c2ccc(C)o2)c1 (stereo not given)	-51.0	-	-	-	-
COc1ccccc1C(=O)c1cn(CC(=O)Nc2ccccc2F)c2nc(C)ccc2c1=O	.	-	.	?	-
CC(C)(C)c1ccc(OCCC(=O)OCC(=O)NC2CCCCC2)cc1	-	-	-	-	-
CN1CCN(C(=O)CCCN2C(=O)/C(=C/c3ccccc3)SC2=S)CC1	-96.9	-	-	?	-
Cc1ccc2[nH]c(=O)c(CN(CCCN(C)C)C(=S)NCCc3ccccc3)cc2c1	-67	-	-	?	-
CCN(CC)Cc1c(O)ccc2c([N+](=O)[O-])c(C)n(-c3ccc(OC)cc3)c12	-75	-	-	-	-
O=C(CCCN1C(=O)/C(=C/c2cccs2)SC1=S)Nc1cccc(C(=O)O)c1	-	-	-	-	-
COc1ccc(Cl)cc1NC(=O)CN(C)CC(=O)Nc1ccc(C)cc1Br	-67	-	-	-	-
CCOC(=O)c1c(NC(=S)N2CCN(C)CC2)sc(C)c1-c1ccccc1	?	-	-	-	-
COC(=O)c1sc(N/N=C/c2ccc(C(C)C)cc2)nc1C	-64	-	-	-	-
COC(=O)C1CCCCN1Cc1ccc2c(c1)CN(C(=O)c1ccc(C)s1)CCO2 (stereo not given)	.	.	.	-	.
O=C(CN(Cc1ccccc1)S(=O)(=O)c1ccc2c(c1)OCCO2)Nc1ccc2c(c1)OCCO2	-53	-	-	-	-
CCCOc1ccccc1/C=C1/C(=O)ON=C1C	-52.0	-	-	-	-
SMILES	IL1B secr inh	ATXN2 expr inh	USP2a inh	ATXN viability	USP1 inh
O=C(CN1N=C(c2ccc(Cl)cc2)CCC1=O)NCc1ccc(F)cc1	.	.	.	.	-
O=C(c1ccoc1)N1CCOc2ccc(CN3CCC(Oc4cccnc4)CC3)cc2C1	.	.	.	-	.
COC(=O)c1ccc(COC(=O)CNC(=O)CNC(=O)c2ccc(OC)cc2)cc1	-67	-	.	-	-
COc1cc2c(c(OC)c1OC)-c1ccc(OC)c(=O)cc1C(NC(=O)c1ccccc1)CC2 (stereo not given)	-	-	.	-	-
COc1ccc(Nc2ncc(C(=O)N3CCN(c4ccc(F)cc4)CC3)c3ccccc23)cc1	-59.5	?	-	?	-
Cc1ccc(C(=O)c2c3ccc(C(F)(F)F)cc3[n+]([O-])n2CCCN)cc1	-53	-	-	?	-
O=C1c2ccccc2C(=O)c2c1cccc2N1CCOCC1	-81	-	-	?	-
Cc1cc(N/N=C/c2cccc(Cl)c2)nc(NCc2ccccc2)n1	-77	?	-	?	-
Cc1ccc2nc(N=C(N)N)nc(C)c2c1	-	-	-	-	-
